What all share (design): scale not given: direction of the effect not stated beside the values
The target of experiment [1] is Protein translocase subunit SecA (Escherichia coli (strain K12)) (UniProt P10408). The experiment in a line: Assay to Identify E. coli SecA ATPase Inhibitors. It counts as functional. As to conditions: 30 µM.
Experiment [2] addresses T1, Ubiquitin-activating enzyme e1, putative (Leishmania donovani (strain BPK282A1)) (UniProt E9BSI1).
T1 sequence (whole entry): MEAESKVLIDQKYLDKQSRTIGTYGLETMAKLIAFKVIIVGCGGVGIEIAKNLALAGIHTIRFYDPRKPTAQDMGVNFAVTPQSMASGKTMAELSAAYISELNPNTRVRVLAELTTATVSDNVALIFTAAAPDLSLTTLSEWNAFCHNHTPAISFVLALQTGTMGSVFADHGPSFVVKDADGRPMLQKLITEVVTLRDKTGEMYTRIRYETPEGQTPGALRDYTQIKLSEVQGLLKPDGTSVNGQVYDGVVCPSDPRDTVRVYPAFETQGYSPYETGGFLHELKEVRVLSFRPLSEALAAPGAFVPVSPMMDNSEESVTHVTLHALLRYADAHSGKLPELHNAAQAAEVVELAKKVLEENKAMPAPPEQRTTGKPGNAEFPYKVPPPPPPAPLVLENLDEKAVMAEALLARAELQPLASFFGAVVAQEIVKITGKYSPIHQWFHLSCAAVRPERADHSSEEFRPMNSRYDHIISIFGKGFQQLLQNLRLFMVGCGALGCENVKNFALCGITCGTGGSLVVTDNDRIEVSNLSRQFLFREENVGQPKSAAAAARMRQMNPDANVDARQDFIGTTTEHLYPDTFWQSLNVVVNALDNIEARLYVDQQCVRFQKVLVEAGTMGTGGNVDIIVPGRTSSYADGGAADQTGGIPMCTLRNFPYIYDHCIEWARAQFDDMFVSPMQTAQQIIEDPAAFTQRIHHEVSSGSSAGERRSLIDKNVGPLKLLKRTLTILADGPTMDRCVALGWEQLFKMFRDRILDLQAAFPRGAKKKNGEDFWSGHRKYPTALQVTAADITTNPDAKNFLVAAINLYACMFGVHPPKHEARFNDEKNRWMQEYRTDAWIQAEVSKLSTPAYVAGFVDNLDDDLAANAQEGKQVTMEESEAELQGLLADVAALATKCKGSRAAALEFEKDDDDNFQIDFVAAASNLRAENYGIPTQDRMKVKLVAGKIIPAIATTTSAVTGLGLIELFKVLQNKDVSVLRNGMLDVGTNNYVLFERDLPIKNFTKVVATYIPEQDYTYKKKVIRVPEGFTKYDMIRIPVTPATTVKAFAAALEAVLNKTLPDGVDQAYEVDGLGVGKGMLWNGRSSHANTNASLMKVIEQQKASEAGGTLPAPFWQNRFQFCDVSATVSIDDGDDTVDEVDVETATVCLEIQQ
Kind of experiment: Leishmania donovani Ubiquitin Activating Enzyme (LdE1). It counts as functional. As to conditions: 30 µM.

Experiment [3] has as its target T2, Aspartate--tRNA(Asp/Asn) ligase (Mycobacterium tuberculosis (strain ATCC 25618 / H37Rv)) (UniProt P9WFW3). Note: in the data most compounds retested in dose-response had high values.
T2 sequence (whole entry): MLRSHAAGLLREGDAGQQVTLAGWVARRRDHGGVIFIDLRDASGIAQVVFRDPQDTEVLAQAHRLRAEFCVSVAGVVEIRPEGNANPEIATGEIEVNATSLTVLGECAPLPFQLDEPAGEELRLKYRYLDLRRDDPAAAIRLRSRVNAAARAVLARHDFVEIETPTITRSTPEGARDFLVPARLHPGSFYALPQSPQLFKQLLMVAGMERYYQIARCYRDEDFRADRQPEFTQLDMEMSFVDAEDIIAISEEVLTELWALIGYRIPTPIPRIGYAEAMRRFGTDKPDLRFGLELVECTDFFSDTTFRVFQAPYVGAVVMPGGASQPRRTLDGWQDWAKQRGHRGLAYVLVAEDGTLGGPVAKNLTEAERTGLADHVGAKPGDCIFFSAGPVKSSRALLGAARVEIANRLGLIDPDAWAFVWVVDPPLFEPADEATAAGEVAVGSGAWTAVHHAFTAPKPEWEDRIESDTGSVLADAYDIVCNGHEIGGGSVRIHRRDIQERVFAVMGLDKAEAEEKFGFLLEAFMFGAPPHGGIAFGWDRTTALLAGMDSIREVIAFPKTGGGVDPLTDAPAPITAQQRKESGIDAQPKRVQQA
Kind of experiment: Assay for Asp RNA synthetase-1 from Mycobacterium tuberculosis. It counts as functional. As to conditions: 30 µM.

Experiment [4] deals with AMP-activated protein kinase, AMPK (Homo sapiens) (UniProt P54646+O43741+P54619+Q9UGJ0+Q9Y478+Q13131+Q9UGI9). Kind of experiment: AMP-dependent Kinase enzyme assay. An in vitro enzyme assay that detects ADP turnover that is directly proportional to AMPK activity. This uses naive AMPK that is activated during the assay with MK-8722. It counts as functional. To be noted: 30 µM.

Experiment [5] deals with Sialic acid-binding Ig-like lectin 9 (Homo sapiens) (UniProt Q9Y336). Kind of experiment: Hs-Siglec9 ALPHAscreen SOP 20170721. As to conditions: 10 µM. On the technique in general: Alpha assays give light when donor and acceptor beads are brought close together.
Another experiment concerns Trypanosoma cruzi. Kind of experiment: Trypanosoma cruzi phosphomannomutase and mannose-1-phosphate guanylyltransferase assay. It counts as functional. As to conditions: 10 µM.
Experiment [6] addresses T3, Arginase-2, mitochondrial (Homo sapiens) (UniProt P78540).
T3 sequence (whole entry): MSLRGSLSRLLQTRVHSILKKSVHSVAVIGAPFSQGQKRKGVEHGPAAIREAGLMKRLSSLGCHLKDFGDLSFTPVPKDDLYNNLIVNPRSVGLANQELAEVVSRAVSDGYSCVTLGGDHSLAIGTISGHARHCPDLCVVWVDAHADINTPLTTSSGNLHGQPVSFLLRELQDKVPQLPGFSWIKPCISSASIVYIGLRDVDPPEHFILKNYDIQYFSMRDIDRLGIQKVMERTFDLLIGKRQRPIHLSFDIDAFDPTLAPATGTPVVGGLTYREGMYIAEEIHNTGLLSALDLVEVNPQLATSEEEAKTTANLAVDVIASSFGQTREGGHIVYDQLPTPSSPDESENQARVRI
Kind of experiment: in vitro enzyme assay to detect the production of urea directly proportional to the activity of Arginase II. Note: in the data most compounds retested in dose-response had high values. It counts as functional. To be noted: 33.3 µM.

Experiment [7] deals with T4, Proteasome subunit beta (Trypanosoma cruzi) (UniProt O96673).
T4 sequence (whole entry): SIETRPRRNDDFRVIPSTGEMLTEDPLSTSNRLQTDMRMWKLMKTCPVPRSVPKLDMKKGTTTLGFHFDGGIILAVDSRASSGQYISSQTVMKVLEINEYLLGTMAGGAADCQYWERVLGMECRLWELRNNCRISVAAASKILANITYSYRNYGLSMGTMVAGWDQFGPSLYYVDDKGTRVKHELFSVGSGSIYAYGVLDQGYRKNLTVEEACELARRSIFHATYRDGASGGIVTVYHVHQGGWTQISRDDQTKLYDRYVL
Kind of experiment: Trypanosoma cruzi proteasome chymotrypsin-like activity (TcProtChymo) assay. Note: in the data most compounds retested in dose-response had high values. The experiment is classed as functional. As to conditions: 9.37 µM.

The species entered for the next experiment is Homo sapiens. The experiment in a line: To identify inhibition of the IFN signalling (Jak-Stat) pathway via expression of an eGFP reporter gene under the control of an IFN-stimulated response element (ISRE) containing MxA promoter. To be noted: 30 µM. It counts as functional. (A reporter such as luciferase makes a cellular process visible.)
The target of experiment [8] is Shiga toxin 2 (Escherichia coli O157:H7) (UniProt P09385+P09386). Kind of experiment: E. coli 0.157:H7 Shiga Toxin SOP - stx2 screening assay. It counts as functional. As to conditions: 30 µM.
The target of experiment [9] is T5, Tyrosyl-tRNA synthetase, putative (Trypanosoma cruzi (strain CL Brener)) (UniProt Q4DSP6).
T5 sequence (whole entry): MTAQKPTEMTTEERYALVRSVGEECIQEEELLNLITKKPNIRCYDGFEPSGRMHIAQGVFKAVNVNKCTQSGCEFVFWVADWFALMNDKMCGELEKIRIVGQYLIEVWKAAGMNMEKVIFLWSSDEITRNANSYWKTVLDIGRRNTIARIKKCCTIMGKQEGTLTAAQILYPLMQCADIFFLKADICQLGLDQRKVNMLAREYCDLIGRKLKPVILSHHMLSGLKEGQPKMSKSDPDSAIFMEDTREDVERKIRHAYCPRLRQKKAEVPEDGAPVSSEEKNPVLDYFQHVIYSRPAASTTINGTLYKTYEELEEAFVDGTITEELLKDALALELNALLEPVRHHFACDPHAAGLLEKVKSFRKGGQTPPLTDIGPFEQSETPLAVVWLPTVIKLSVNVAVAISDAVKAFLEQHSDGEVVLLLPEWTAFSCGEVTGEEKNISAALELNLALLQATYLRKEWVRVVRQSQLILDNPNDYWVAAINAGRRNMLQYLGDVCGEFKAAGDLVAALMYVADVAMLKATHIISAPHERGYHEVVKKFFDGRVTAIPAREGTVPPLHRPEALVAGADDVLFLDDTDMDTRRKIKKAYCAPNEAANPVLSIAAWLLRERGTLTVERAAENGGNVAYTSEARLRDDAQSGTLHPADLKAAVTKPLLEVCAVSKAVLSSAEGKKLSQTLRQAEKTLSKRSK
Kind of experiment: Trypanosoma cruzi tyrosyl tRNA synthetase (TcYRS) _High Tyrosine SOP. Note: in the data most compounds retested in dose-response had high values. It counts as functional. To be noted: 30 µM.

For experiment [10], the target named is T5, Tyrosyl-tRNA synthetase, putative (Trypanosoma cruzi (strain CL Brener)). Kind of experiment: Trypanosoma cruzi tyrosyl tRNA synthetase (TcYRS) SOP. The experiment is classed as functional. As to conditions: 30 µM.
For experiment [11], the target named is Chromo domain-containing protein 1 (Saccharomyces cerevisiae (strain ATCC 204508 / S288c) (Baker's yeast)) (UniProt P32657). The experiment in a line: ScCHD-1 Enzyme Inhibition Assay. Note: in the data most compounds retested in dose-response had high values. As to conditions: 30 µM. The experiment is classed as functional.

The structures appear in SMILES notation. For some assays here: Results with a measured potency or affinity are listed apart.

Sequence of Sialic acid-binding Ig-like lectin 9 (Homo sapiens) (Q9Y336 whole entry): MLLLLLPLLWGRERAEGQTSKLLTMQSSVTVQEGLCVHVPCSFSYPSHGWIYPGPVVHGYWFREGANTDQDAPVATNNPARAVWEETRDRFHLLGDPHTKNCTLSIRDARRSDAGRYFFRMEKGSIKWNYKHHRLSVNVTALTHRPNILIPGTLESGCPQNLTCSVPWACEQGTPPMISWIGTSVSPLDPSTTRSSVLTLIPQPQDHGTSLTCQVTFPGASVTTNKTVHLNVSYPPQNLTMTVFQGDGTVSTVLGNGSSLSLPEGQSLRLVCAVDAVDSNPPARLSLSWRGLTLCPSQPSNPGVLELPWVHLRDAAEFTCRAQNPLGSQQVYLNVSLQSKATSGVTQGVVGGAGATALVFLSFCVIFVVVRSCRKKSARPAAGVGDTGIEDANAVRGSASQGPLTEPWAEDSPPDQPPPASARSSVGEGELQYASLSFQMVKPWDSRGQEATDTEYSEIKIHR
Sequence of Protein translocase subunit SecA (Escherichia coli (strain K12)) (P10408 whole entry): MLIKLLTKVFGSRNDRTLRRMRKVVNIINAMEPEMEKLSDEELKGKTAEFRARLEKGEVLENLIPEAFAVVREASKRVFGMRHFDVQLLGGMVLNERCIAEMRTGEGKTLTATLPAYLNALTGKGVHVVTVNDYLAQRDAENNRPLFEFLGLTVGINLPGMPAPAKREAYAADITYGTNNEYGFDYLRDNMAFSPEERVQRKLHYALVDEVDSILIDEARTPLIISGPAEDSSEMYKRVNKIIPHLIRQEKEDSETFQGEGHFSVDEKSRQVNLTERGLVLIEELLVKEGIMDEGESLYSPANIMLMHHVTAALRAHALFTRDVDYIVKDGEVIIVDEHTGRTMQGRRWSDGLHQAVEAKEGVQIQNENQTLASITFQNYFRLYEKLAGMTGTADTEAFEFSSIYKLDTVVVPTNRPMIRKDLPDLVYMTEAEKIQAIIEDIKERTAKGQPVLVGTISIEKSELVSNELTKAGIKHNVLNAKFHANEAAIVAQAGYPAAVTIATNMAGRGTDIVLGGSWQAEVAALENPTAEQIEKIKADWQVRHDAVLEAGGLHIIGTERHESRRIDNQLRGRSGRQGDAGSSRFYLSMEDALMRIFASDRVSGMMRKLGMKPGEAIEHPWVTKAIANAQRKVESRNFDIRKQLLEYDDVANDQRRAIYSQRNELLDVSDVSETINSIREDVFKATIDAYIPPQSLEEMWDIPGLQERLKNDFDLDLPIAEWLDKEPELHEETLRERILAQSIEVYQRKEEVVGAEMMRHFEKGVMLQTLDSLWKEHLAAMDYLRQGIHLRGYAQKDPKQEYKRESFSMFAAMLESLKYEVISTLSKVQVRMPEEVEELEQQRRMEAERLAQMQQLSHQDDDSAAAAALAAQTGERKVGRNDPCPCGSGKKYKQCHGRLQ
Sequence of Chromo domain-containing protein 1 (Saccharomyces cerevisiae (strain ATCC 204508 / S288c) (Baker's yeast)) (P32657 whole entry, the tested form may be a part): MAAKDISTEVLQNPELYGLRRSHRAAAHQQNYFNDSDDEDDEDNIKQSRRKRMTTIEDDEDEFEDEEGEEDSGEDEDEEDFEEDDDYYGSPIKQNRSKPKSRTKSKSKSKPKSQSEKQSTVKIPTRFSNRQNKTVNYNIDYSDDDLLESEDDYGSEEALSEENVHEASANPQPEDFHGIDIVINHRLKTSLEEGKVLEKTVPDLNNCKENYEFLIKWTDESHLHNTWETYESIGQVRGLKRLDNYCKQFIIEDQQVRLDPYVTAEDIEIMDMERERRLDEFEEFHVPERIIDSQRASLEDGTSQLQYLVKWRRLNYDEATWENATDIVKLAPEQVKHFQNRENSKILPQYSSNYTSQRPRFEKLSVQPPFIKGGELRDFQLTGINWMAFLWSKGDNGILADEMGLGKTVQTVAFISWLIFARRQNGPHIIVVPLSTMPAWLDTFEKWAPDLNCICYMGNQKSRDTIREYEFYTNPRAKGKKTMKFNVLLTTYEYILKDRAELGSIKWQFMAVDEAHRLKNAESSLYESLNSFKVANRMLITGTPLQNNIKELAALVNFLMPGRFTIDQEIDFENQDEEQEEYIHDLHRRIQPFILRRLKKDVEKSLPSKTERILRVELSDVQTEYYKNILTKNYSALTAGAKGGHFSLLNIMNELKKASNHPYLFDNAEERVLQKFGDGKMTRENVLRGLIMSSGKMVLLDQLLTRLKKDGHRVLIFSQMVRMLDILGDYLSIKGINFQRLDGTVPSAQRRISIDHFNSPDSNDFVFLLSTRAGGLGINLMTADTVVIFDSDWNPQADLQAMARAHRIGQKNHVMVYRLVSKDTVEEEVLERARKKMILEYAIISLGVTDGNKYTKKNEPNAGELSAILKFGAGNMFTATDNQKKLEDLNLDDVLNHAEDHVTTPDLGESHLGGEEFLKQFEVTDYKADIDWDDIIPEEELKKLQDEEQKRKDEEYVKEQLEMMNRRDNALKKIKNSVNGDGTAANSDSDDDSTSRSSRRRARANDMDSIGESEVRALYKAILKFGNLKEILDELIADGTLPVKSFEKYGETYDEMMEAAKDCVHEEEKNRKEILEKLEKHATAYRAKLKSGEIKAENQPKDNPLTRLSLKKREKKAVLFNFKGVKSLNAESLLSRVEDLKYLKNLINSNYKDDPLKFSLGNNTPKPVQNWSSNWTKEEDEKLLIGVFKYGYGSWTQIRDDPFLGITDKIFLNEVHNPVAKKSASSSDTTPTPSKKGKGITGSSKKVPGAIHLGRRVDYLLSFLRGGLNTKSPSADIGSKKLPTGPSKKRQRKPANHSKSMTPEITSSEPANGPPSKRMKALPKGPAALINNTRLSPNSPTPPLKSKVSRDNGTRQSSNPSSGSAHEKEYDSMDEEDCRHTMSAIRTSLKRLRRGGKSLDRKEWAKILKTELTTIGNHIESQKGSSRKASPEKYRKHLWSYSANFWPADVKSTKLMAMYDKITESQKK

Take `CCN1CCC2(COCc3cnc(-c4cccnc4)nc32)C1` (stereo not given): the Percent Effect in [1] is -4.12%; in [2], 10.8%; in [3] it was 3.74%; in experiment [4], 3.75%; in experiment [5], 1%; in the experiment with Trypanosoma cruzi it was -2.44%. Moreover, the Percent Effect in experiment [6] was -4.78%; in experiment [7], 19.9%; in the experiment listed under Homo sapiens, 5.19%; in experiment [8], 8.79%; in [9], 3.24%; in experiment [10], 10.3%. The Percent Effect in experiment [11] was determined as 2.57%.

For the molecule `c1ccc(CO[C@H]2CO[C@@]3(CCN(Cc4ccoc4)C3)C2)nc1`, the Percent Effect in experiment [1] was -1.82%; in [2], 14.7%; in experiment [3], 2.15%; in [4] it was 3.34%; in experiment [5], 5.22%; with Trypanosoma cruzi it was -1.38%. For the same molecule, the Percent Effect was -7.57% in experiment [6]; 10.2% in [7]; -27.8% in the experiment filed under Homo sapiens; -30.9% in experiment [8]; -1.06% in experiment [9]; 12.8% in experiment [10]. Also, the Percent Effect in [11] was -9.15%.

On to `Cc1ncccc1OCC(=O)N1CCN[C@H]2CS(=O)(=O)C[C@H]21`, for which the Percent Effect in [1] is -6.4%; in experiment [2] it was 10.8%; in [3] it was 7.97%; in experiment [4] it was -4.66%; in [5], 0.713%; in the experiment with Trypanosoma cruzi, 0.489%. In addition, the Percent Effect in [6] was 4.71%; in experiment [7], 14.2%; in the experiment filed under Homo sapiens, -4.73%; in [8] it was 11.7%; in experiment [9] it was 9.68%; in [10], 18.5%. Further, the Percent Effect in experiment [11] was -1.55%.

Take `Cc1cccc(CN2C[C@@H]3CCCO[C@@H]3[C@H](NS(C)(=O)=O)C2)n1`: the Percent Effect in [1] is -4.89%; in experiment [2] it was 21.3%; in experiment [3] it was 4.75%; in [4], -6.76%; in [5], -3.19%; in the experiment with Trypanosoma cruzi, 5.99%. The Percent Effect in experiment [6] was -50.4%; in [7], 11.1%; in the experiment filed under Homo sapiens, -3.89%; in experiment [8] it was -20.3%; in experiment [9] it was 7.29%; in [10] it was 25%. For the same molecule, the Percent Effect in experiment [11] was -7.06%.

In the case of `CCNC(=O)NC(=O)CNC1(c2noc(C)n2)CCCCC1`, the Percent Effect in experiment [1] is -8.65%; in [2], 15.8%; in experiment [3] it was 0.329%; in experiment [4] it was -3.69%; in experiment [5] it was -6.42%; in the experiment with Trypanosoma cruzi, 6.91%. For the same molecule, the Percent Effect was -5.92% in experiment [6]; 8.34% in experiment [7]; 6.39% in the experiment listed under Homo sapiens; 4.43% in experiment [8]; 3.19% in [9]; -7.79% in experiment [10]. In [11], the Percent Effect is -19.2%.

Values taken from ChEMBL document CHEMBL3988442, “University of Dundee, Small-Polar-MMV Screening Library” (2021).
